Assay results: PubChem BioAssay (Tox21)
Results filed as inconclusive are left out. Activity calls are given as the source filed them. Unless noted, the call rests on the fitted dose curve; in most records, active means well fitted curve in the direction sought with a large enough effect in the repeat runs; inconclusive means weak or mixed curves; inactive means no such curve, though single readings can be large; an effect the other way counts as inactive or inconclusive.

Key:
[1] = qHTS assay to identify small molecule agonists of the sonic hedgehog signaling (Shh) pathway - cell viability counter screen (AID 1259366); further: nearly all actives have a fitted effect of over 50% in size
How it was run: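 Cytotoxicity counter screen: CellTiter-Fluor reagent added after 23 h compound exposure, then 1 h at 37C and fluorescence read. Cells were 3T3 Gli1-Luc, seeded 2,000 per well and dosed 4 h post-plating.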

[2] = qHTS assay to identify small molecule antagonists of the sonic hedgehog signaling (Shh) pathway - cell viability counter screen (AID 1259367); further: nearly all actives have a fitted effect of over 55% in size
How it was run: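 NIH/3T3-derived Gli1-Luc reporter cells, 2,000/well, plated 4 hr before compound addition, then stimulated with conditioned medium for 24 hr at 37C. Viability measured in the same wells by CellTiter-Fluor fluorescence, reagent added at 23 hr for 1 hr.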

[3] = qHTS assay to identify small molecule agonists of the sonic hedgehog signaling (Shh) pathway (AID 1259368; calls by dose curve;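 further: NIH/3T3-derived 3T3Gli1-Luc cells carrying a stable Gli1-driven firefly luciferase reporter; series mostly up to about 92 µM; nearly all actives have a fitted effect of over 15% in size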)
How it was run: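 3T3Gli1-Luc (NIH/3T3 clone, stable Gli1-Luc); 4 hr pre-incubation, then cpd in DMSO 24 hr, 37 C/5% CO2; luciferase reagent 30 min RT; luminescence.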

[4] = qHTS assay to identify small molecule antagonists of the sonic hedgehog signaling (Shh) pathway (AID 1259369; calls by dose curve; further: nearly all actives have a fitted effect of over 45% in size)
How it was run: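 3T3Gli1-Luc, conditioned-medium-stimulated, 24hr cpd, 37C/5% CO2; Gli1-driven firefly Luc luminescence after 30min RT with luciferase reagent. Cells plated 4hr before cpd.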

[5] = molecular target: Estrogen receptor beta (Homo sapiens) (UniProt Q92731); test: qHTS assay to identify small molecule agonists of the estrogen receptor beta (ER-beta) signaling pathway (AID 1259377; active means well fitted activation curve with a large enough effect in the signal ratio in the repeat runs, not every such curve was filed as active; the % refers to the signal ratio)
How it was run: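 Ratiometric beta-lactamase FRET read-out came after 2 h substrate loading at room temperature. It followed 16 h compound treatment at 37C of GripTite HEK293T cells carrying a UAS-bla reporter, plated in 2% charcoal-stripped FBS medium.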

[6] = molecular target: Estrogen receptor beta (Homo sapiens) (UniProt Q92731); test: qHTS assay to identify small molecule antagonists of the estrogen receptor beta (ER-beta) signaling pathway (AID 1259378; active means well fitted inhibition curve with a large enough effect in the signal ratio in the repeat runs, not every such curve was filed as active; the % refers to the signal ratio)
How it was run: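 ER-beta-UAS-bla HEK293T cells in 2% charcoal-stripped FBS medium treated with compound plus 1nM final 17-beta-estradiol for 16 hr at 37C. Beta-lactamase reporter read by FRET substrate fluorescence after 2 hours at room temperature.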

[7] = qHTS assay to identify small molecule agonists of the androgen receptor (AR) signaling pathway in the presence of an antagonist - cell viability counter screen (AID 1259379);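 further: MDA-kb2 human breast cancer cells carrying an MMTV luciferase reporter; series mostly up to about 92 µM; nearly all actives have a fitted effect of over 25% in size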
How it was run: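 Cells: MDA-kb2 (MMTV-luc, AR and GR elements), 3,000/well, 5 hr settle. Added: nilutamide 3.0uM final, then compounds (15 conc.). Incubation: 16 hr, 37C, no CO2. Read-out: CellTiter-Fluor, 1 hr, fluorescence.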

[8] = qHTS assay to identify small molecule antagonists of the estrogen receptor beta (ER-beta) signaling pathway - cell viability counter screen (AID 1259382); further: series mostly up to about 92 µM; nearly all actives have a fitted effect of over 55% in size
How it was run: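 Cells: ER-beta-UAS-bla HEK293T, 2,000/well, 2% CS-FBS, 6 hr settle. Cpd + E2 (1nM final), 16 hr, 37C/5% CO2. Bla FRET substrate 2 hr RT, then CellTiter-Glo 30 min RT, luminescence.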

[9] = qHTS assay to identify small molecule agonists of the estrogen receptor beta (ER-beta) signaling pathway - cell viability counter screen (AID 1259380); further: nearly all actives have a fitted effect of over 30% in size
How it was run: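 HEK293T ER-beta-UAS-bla; 2% CS-FBS; 6 hr pre-plate, 16 hr cpd at 37C/5% CO2; LiveBLAzer read first, then CellTiter-Glo 30 min RT, luminescence.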

[10] = molecular target: Androgen receptor (Homo sapiens) (UniProt P10275); test: qHTS assay to identify small molecule agonists of the androgen receptor (AR) signaling pathway in the presence of an antagonist (AID 1259381; calls by dose curve; further: nearly all actives have a fitted effect of over 15% in size)
How it was run: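 MDA-kb2 cells, 3,000/well, rested 5hr at 37C/0% CO2 → nilutamide 3.0uM final or buffer → compounds, 15 conc. → 16hr at 37C → ONE-Glo, 30min RT → luminescence.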
On the % scale 0 is the no-effect control and ±100 the full control effect.

Chain of Estrogen receptor beta (Homo sapiens) (Q92731 whole entry, looked up): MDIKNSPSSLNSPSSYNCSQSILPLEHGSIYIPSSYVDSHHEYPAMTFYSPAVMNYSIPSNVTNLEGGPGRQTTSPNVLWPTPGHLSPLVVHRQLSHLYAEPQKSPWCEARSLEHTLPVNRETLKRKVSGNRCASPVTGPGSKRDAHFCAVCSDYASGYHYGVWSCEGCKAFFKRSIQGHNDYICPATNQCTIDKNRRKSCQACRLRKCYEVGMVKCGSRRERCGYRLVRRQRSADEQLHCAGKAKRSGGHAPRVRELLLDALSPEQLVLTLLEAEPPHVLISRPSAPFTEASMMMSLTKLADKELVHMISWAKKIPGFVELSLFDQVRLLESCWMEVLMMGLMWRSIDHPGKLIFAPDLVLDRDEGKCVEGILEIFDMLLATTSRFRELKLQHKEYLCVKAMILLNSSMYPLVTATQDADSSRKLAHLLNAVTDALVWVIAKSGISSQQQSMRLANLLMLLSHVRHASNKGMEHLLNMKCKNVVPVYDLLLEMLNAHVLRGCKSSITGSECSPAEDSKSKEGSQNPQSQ
Chain of Androgen receptor (Homo sapiens) (P10275 whole entry, looked up): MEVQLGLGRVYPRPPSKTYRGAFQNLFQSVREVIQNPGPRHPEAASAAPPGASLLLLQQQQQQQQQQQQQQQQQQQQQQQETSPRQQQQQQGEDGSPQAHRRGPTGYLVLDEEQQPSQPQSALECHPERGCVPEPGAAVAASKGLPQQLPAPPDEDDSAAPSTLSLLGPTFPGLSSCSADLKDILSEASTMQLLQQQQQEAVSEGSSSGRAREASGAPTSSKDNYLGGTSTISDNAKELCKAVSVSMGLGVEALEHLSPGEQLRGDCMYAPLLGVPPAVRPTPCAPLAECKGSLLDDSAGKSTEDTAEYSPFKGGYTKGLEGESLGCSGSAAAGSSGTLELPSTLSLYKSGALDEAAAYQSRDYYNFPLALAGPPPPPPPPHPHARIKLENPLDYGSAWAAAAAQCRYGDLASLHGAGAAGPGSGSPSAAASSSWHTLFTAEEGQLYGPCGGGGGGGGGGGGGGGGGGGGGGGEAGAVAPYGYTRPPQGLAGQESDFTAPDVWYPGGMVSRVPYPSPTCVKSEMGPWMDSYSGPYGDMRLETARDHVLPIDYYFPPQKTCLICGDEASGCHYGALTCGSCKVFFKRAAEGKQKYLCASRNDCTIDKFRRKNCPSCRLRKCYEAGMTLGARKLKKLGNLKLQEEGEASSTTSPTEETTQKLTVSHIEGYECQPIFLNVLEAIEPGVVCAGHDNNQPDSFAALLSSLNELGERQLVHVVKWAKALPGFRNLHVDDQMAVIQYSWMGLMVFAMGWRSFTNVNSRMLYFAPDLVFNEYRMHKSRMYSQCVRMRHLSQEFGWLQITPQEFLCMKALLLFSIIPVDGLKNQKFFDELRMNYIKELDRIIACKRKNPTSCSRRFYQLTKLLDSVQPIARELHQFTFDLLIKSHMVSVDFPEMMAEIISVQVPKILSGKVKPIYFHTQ

COC(=O)c1ccc(C(=O)O)cc1
inactive: outcome [1] | outcome [2] | outcome [3] | Potency [4] | Potency [5] | outcome [6] | outcome [7] | outcome [8]

CCCCC(O)/C=C(C)/C=C/C=C/C(=O)N1CCCC1=O (stereo unspecified)
inactive: outcome [1] | outcome [2] | outcome [3] | Potency [4] | Potency [5] | outcome [7] | Potency [9] | outcome [8]

NC[C@H]1O[C@H](O[C@H]2[C@H](O)[C@@H](O[C@H]3O[C@H](CO)[C@@H](O)[C@H](N)[C@H]3O)[C@H](N)C[C@@H]2N)[C@H](N)[C@@H](O)[C@@H]1O
inactive: viability change, negative = cytotoxic [1] 0.901% [at 19 µM] | viability change, negative = cytotoxic [2] 3.49% [at 19 µM] | activity change [3] 0.032% [at 18.9 µM] | activity change, negative = inhibition [4] 16.7% [at 19 µM] | activity change, negative = cytotoxicity [7] -5.29% [at 19 µM] | activity change, negative = cytotoxicity [9] 2.53% [at 19 µM]

COC(C)(C)CC(C)=O
inactive: outcome [1] | outcome [2] | outcome [3] | Potency [4] | Potency [5] | outcome [7] | Potency [9] | outcome [10]

CCCC(C)C(O)CC (stereo unspecified)
inactive: outcome [1] | outcome [2] | outcome [3] | Potency [4] | Potency [5] | outcome [7] | Potency [9] | outcome [8]

O=S(=O)(O)CC(O)CCl (stereo unspecified)
inactive: outcome [1] | outcome [2] | outcome [3] | Potency [4] | Potency [5] | outcome [7] | Potency [9] | outcome [8]

CC[C@@]1(c2ccccc2)NC(=O)N(C)C1=O
inactive: outcome [1] | outcome [2] | outcome [3] | Potency [4] | Potency [5] | outcome [7] | outcome [8]

Nc1ccc(C(=O)NCC(=O)O)cc1
inactive: outcome [1] | outcome [2] | outcome [3] | Potency [4] | Potency [5] | outcome [7] | Potency [9] | outcome [8]

CC(O)C(CO)C(C)O (stereo unspecified)
inactive: outcome [1] | outcome [2] | outcome [3] | Potency [4] | Potency [5] | outcome [7] | Potency [9] | outcome [10] | outcome [8]

Cc1cccc(N)n1
inactive: outcome [1] | outcome [2] | outcome [3] | Potency [4] | outcome [6] | outcome [7] | Potency [9] | outcome [8]

C[C@H]1COc2c(C3(N)CC3)c(F)cc3c(=O)c(C(=O)O)cn1c23
inactive: outcome [1] | outcome [2] | outcome [3] | Potency [4] | outcome [6] | outcome [7] | outcome [8]

C[C@@H]1CCC[C@H](C)N1CCCC(O)(c1ccccc1)c1ccccn1 (stereo partly specified)
inactive: outcome [1] | outcome [2] | outcome [3] | Potency [4] | Potency [5] | outcome [7] | Potency [9] | outcome [10] | outcome [8]

COc1cc(C(=O)NC2CCCNC2)cc(OC)c1OC (stereo unspecified)
inactive: outcome [1] | outcome [2] | outcome [3] | Potency [4] | Potency [5] | outcome [7] | Potency [9] | outcome [8]

Cc1cc(O)c(Cl)cc1C
inactive: outcome [1] | outcome [2] | outcome [3] | Potency [4] | Potency [5] | outcome [7] | Potency [9] | outcome [8]

CCN1CCN(C(=O)N[C@@H](C(=O)N[C@@H]2C(=O)N3[C@@H]2SC(C)(C)[C@H]3C(=O)O)c2ccccc2)C(=O)C1=O
inactive: outcome [1] | outcome [2] | outcome [3] | Potency [4] | Potency [5] | outcome [6] | outcome [7] | outcome [8]

CC(C)c1cc(C(C)C)cc(C(C)C)c1
inactive: outcome [1] | outcome [2] | outcome [3] | Potency [4] | Potency [5] | outcome [6] | outcome [7] | Potency [9] | outcome [8]

CC1(C)S[C@@H]2[C@H](NC(=O)Cc3ccccc3)C(=O)N2[C@H]1C(=O)O (tested in a mixture with another compound)
inactive: outcome [1] | outcome [2] | outcome [3] | Potency [4] | Potency [5] | outcome [7] | Potency [9] | outcome [8]

CCN1CCN(C(=O)N[C@@H](C(=O)N[C@@H]2C(=O)N3C(C(=O)O)=C(CSc4nnnn4C)CS[C@H]23)c2ccc(O)cc2)C(=O)C1=O
inactive: outcome [1] | outcome [2] | outcome [3] | Potency [4] | Potency [5] | outcome [7] | Potency [9] | outcome [8]

C=CCN(CC=C)CC=C
inactive: outcome [1] | outcome [2] | outcome [3] | Potency [4] | Potency [5] | outcome [6] | outcome [7] | outcome [8]

COc1ccc(Cl)cc1C
inactive: outcome [1] | outcome [2] | outcome [3] | Potency [4] | Potency [5] | outcome [7] | Potency [9] | outcome [8]

CCc1ncc(C)[nH]1
inactive: outcome [1] | outcome [2] | outcome [3] | Potency [4] | Potency [5] | outcome [6] | outcome [7] | outcome [10] | outcome [8]

C=CCn1cc[n+](C)c1
inactive: outcome [1] | outcome [2] | outcome [3] | Potency [4] | outcome [6] | outcome [7]

CC(C)CC(O)Cc1ccccc1 (stereo unspecified)
inactive: outcome [1] | outcome [2] | outcome [3] | Potency [4] | Potency [5] | outcome [7] | Potency [9] | outcome [10] | outcome [8]

CNC(=O)c1c(I)c(NC(C)=O)c(I)c(C(=O)O)c1I
inactive: outcome [1] | outcome [2] | outcome [3] | Potency [4] | Potency [5] | outcome [7] | Potency [9] | outcome [8]

CCCCCCCCS(=O)(=O)O
inactive: outcome [1] | outcome [2] | outcome [3] | Potency [4] | outcome [6] | outcome [7] | Potency [9] | outcome [8]

CC(C)(C)OC=O
inactive: outcome [1] | outcome [2] | outcome [3] | Potency [4] | Potency [5] | outcome [6] | outcome [7] | outcome [8]

Cc1ccc(OC(=O)CC(C)C)cc1
inactive: outcome [1] | outcome [2] | outcome [3] | Potency [4] | outcome [7] | outcome [8]

O=C1CCCc2c(O)cccc21
inactive: outcome [1] | outcome [2] | outcome [3] | Potency [4] | outcome [7] | Potency [9] | outcome [10] | outcome [8]
